Most compounds without a hit are left out; they make up all but 11% or so of the library.
BAZ2B inh: blocks human BAZ2B. AID 504333. AlphaScreen BAZ2B-H3K14Ac peptide displacement. actives 4.4% (n = 360,000). Potency, µM (series often up to 114 µM), hits mostly inhibitors; further: nearly all actives have a fitted effect of over 60% in size
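BAZ2B 50 nM plus b-H3(5-23)K14Ac 50 nM, PBS pH 7.4/0.01% Tween-20, 30 min RT; compound added (max 110 uM), 30 min RT; streptavidin donor/Ni-chelate acceptor beads 10 ug/mL final, 20 min dark; AlphaScreen read.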
PLK1 PBD block: blocks phosphopeptide binding to human PLK1 polo-box domain; AID 720504; Plk1 PBD binding of FITC phosphopeptide, fluorescence polarization; actives 2.8% (n = 360,000); Potency, µM, usual class: inhibitors; further: series mostly up to about 57 µM; nearly all actives have a fitted effect of over 65% in size
G9a inh: inhibitors of human histone lysine methyltransferase G9a; Q96KQ7; Potency, µM (highest dose often 102 µM), most hits filed as inhibitors; actives 8.8% (n = 350,000); G9a H3K9 monomethylation, AlphaScreen, 2 h; further: nearly all actives have a fitted effect of over 75% in size
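Step 1: enzyme (final 20 nM) with compound, 15 min RT. Step 2: substrate peptide 500 nM and SAM 20 uM, 2 h RT. Step 3: anti-H3K9me1 antibody and AlphaScreen beads, 10 min, then plate read.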
JMJD2A Tudor inh: JMJD2A Tudor domain (human) inhibition; AlphaScreen JMJD2A-Tudor / H3K4me3 peptide binding; Potency, µM (highest dose often 114 µM), most hits filed as inhibitors; actives 4.4% (n = 390,000); further: nearly all actives have a fitted effect of over 50% in size
VDR inh: vitamin D3 receptor (human) inhibition; VDR-SRC2-3 peptide fluorescence polarization, 2 h; P11473; Potency, µM, actives largely listed as inhibitors; actives 0.93% (n = 400,000)
Target sequence (P11473 whole entry, looked up): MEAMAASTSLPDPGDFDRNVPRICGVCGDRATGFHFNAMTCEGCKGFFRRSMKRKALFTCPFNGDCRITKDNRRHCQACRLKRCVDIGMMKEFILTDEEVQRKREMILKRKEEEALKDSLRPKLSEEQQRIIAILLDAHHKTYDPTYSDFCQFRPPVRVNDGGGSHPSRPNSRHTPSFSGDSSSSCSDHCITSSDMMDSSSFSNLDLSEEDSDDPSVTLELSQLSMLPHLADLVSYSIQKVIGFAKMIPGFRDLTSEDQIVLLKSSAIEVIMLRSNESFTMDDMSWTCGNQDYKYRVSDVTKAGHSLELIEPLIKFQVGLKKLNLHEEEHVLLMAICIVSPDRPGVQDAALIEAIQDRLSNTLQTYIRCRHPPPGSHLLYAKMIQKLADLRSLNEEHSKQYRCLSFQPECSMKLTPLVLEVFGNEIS
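Compounds are added to VDR with labelled SRC2-3 coactivator peptide and held 2 h at room temperature. Inhibition of the VDR–peptide interaction is then read as a change in fluorescence polarization.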
HP1b binding inh: HP1-beta chromodomain-methylated histone interaction inhibition | AID 540317 | Potency, µM (doses to about 114 µM), most hits filed as inhibitors | actives 0.56% (n = 390,000) | AlphaScreen HP1-beta / biotin-H3K9me3 peptide binding | P83916; further: nearly all actives have a fitted effect of over 70% in size
Target sequence (P83916 whole entry, looked up): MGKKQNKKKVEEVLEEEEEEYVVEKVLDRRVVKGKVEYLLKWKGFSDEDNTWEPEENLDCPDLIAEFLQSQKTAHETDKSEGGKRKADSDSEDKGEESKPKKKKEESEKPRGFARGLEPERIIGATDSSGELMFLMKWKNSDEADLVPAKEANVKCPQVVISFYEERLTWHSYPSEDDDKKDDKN
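Compound inhibition of the preformed complex between 50 nM HP1-beta and 50 nM biotinylated H3K9me3 peptide was read by AlphaScreen. Buffer was PBS pH 7.4 with 0.01% Tween-20. Incubations ran 30 min at room temperature, with 10 ug/mL donor/acceptor beads.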
Of the large screens only hits and unclear results are named; the others gave an inactive call. The call rests on the fitted dose curve; in most records, active means well fitted curve in the direction sought with a large enough effect; inconclusive means small, poorly fitted or top-dose-only effect, or another doubt; inactive means no such curve, though single readings can be large; an effect the other way counts as inactive or inconclusive.

Cn1c(Cc2cccs2)nnc1SCC(=O)Nc1ccc(F)cc1F	G9a inh inconclusive
CCCCNS(=O)(=O)c1ccc2nc(-c3cccnc3)cc(C(=O)NCCCOCC)c2c1	none (no result: PLK1 PBD block)
Cc1ccc(=O)n(-c2ccccc2)c1	none (no result: BAZ2B inh)
COc1ccccc1C1C(C(=O)c2cc3ccccc3o2)=C(O)C(=O)N1c1cc(C)on1 (stereo not drawn)	G9a inh 50µM
Cc1cc(C)c(NC(=O)c2c(C)nn(-c3ccc(F)cc3)c2-n2cccc2)c(C)c1	G9a inh inconclusive (no result: PLK1 PBD block)
CCc1ccc(C(=O)NNC(=O)c2cccc(S(=O)(=O)N3CCN(C)CC3)c2)cc1	G9a inh 56µM
COc1ccccc1NC(=S)NC(=O)CC(C)C	none
Cn1c(=O)cc(SCC(=O)N2CCN(c3ccccc3F)CC2)c2cc(Cl)ccc21	none (no result: PLK1 PBD block)
O=C(c1ccc2ccccc2n1)N1CCN(c2ccccc2O)CC1	G9a inh 45µM
CCN(CC)CCCNCC(=O)Nc1ccc2c(c1)CCC2	BAZ2B inh 56µM, G9a inh 35µM, JMJD2A Tudor inh 28µM, HP1b binding inh inconclusive
O=C(NNC(=S)NC(=O)c1ccccc1[N+](=O)[O-])c1ccccc1O	BAZ2B inh inconclusive, JMJD2A Tudor inh 89µM
Cc1cc(/C=N/NC(=O)c2ccc(O)cc2)c(C)n1C1CC1	BAZ2B inh inconclusive, PLK1 PBD block 19µM
CCCN(C(=O)c1cc(S(=O)(=O)N2CCc3ccccc32)cn1C)c1ccc(OCC)cc1	none (no result: PLK1 PBD block)
CN(C)c1c(-c2ccccc2)cc(-c2ccccc2)[nH]c1=O	G9a inh 35.5µM (no result: PLK1 PBD block, JMJD2A Tudor inh, VDR inh, HP1b binding inh)
O=C(Nc1ccc(S(=O)(=O)Nc2nccs2)cc1)c1nn(-c2ccc(F)cc2)ccc1=O	BAZ2B inh 25µM, PLK1 PBD block inconclusive, G9a inh inconclusive, JMJD2A Tudor inh 56µM
Cc1sc2ncnc(NC3CCN(Cc4ccccc4)CC3)c2c1C	none
O=C(O)C1CCCN1S(=O)(=O)c1cccc(S(=O)(=O)N2CCCC2C(=O)O)c1 (stereo not drawn)	G9a inh 3.16µM
CC1CCN(S(=O)(=O)c2cccc(S(=O)(=O)N3CCOCC3)c2)CC1	none
Cc1cc(N=Nc2ccccc2C(=O)O)c(C)c(C)c1O	BAZ2B inh 28µM, G9a inh 32µM, HP1b binding inh inconclusive
COc1cc(-c2nnc3sc(C4CCCCC4)nn23)cc(OC)c1OC	G9a inh inconclusive
CC(NC(=O)C1CCCN(C(=O)N(C)C)C1)c1ccccc1 (stereo not drawn)	none
CCn1c(-c2cc(Br)cc(OC)c2O)nc2cc(S(=O)(=O)N(C)C)ccc21	G9a inh 45µM
CCn1cc(SCC(=O)NCC2CCCO2)c2ccccc21 (stereo not drawn)	PLK1 PBD block 7.52µM, G9a inh inconclusive
COc1ccc(NC2c3ccccc3C(=O)N2Cc2ccc3c(c2)OCO3)cc1 (stereo not drawn)	BAZ2B inh 50µM, G9a inh 45µM, JMJD2A Tudor inh 40µM, HP1b binding inh inconclusive
N#CCCn1cnc2c(=S)nc[nH]c21	G9a inh inconclusive, JMJD2A Tudor inh 35µM
CCc1ccc(S(=O)(=O)NC(=S)Nc2ccccc2)cc1	PLK1 PBD block 27µM, G9a inh 18µM, VDR inh inconclusive
CCOc1ccccc1CNC(=O)CSc1n[nH]c(-c2ccccc2Cl)n1	none (no result: PLK1 PBD block)
COc1ccc(N2CCN(C(c3cccc(OC)c3OC)c3nnnn3C3CCCC3)CC2)cc1 (stereo not drawn)	BAZ2B inh 39.8µM, G9a inh 12.6µM, JMJD2A Tudor inh 44.7µM, HP1b binding inh inconclusive
O=C(NC(=S)NC(=O)c1ccccc1F)c1ccccc1F	PLK1 PBD block inconclusive, G9a inh 10µM
Cc1sc(-c2ccccn2)nc1OC(=O)c1ccc(Cl)c(Cl)c1	G9a inh 39.8µM
Cc1ccc2cc(C(c3nnnn3C(C)(C)C)N3CCCC3)c(=O)[nH]c2c1C (stereo not drawn)	G9a inh 31.6µM (no result: PLK1 PBD block, JMJD2A Tudor inh, VDR inh, HP1b binding inh)
Cc1ccc(NC2=NCC(=O)N2Cc2cccs2)cc1C	BAZ2B inh 79µM, PLK1 PBD block inconclusive
Cc1noc(C)c1C(=O)Nc1sc(C)c(-c2ccccc2)c1C#N	BAZ2B inh inconclusive, G9a inh inconclusive
Cc1c(N=C2NN=C(c3ccc(Cl)cc3)CS2)c(=O)n(-c2ccccc2)n1C	PLK1 PBD block inconclusive, G9a inh 10µM
CC(Nc1nc(-c2cccnc2)nc2ccccc12)c1ccc(F)cc1 (stereo not drawn)	none
N#Cc1c(-c2ccco2)cc(-c2ccccc2)[nH]c1=O	BAZ2B inh 70.8µM, JMJD2A Tudor inh inconclusive (no result: G9a inh)
O=C(Nc1ccc2c(c1)OCCO2)c1ccccc1Cl	none (no result: BAZ2B inh, G9a inh, JMJD2A Tudor inh, VDR inh, HP1b binding inh)
Clc1cc(Br)ccc1OCCOCCN1CCCC1	BAZ2B inh inconclusive, G9a inh 39.8µM, JMJD2A Tudor inh 31.6µM, HP1b binding inh inconclusive
Cc1ccc(C(=O)NN2C(=O)/C(=C/c3cccn3C)SC2=S)cc1	BAZ2B inh 22.4µM, G9a inh inconclusive, JMJD2A Tudor inh inconclusive, HP1b binding inh inconclusive
COc1ccc(NC(=O)C(=O)NCCO)cc1Cl	none
O=C(O)CCC(=O)Nc1ccc2c(c1)Cc1cc(NC(=O)CCC(=O)O)ccc1-2	BAZ2B inh inconclusive, PLK1 PBD block inconclusive, JMJD2A Tudor inh 89µM
Cc1cccc(C2=N[C@@H](CC(C)C)CO2)c1	G9a inh inconclusive (no result: BAZ2B inh, PLK1 PBD block, JMJD2A Tudor inh, HP1b binding inh)
CCCCNc1nc(C)c(C(C)=O)cc1C#N	none
Nc1c(N(Cc2ccco2)C(=O)COc2ccccc2F)c(=O)[nH]c(=O)n1Cc1ccccc1	G9a inh inconclusive
Cc1n[nH]c(=S)n1-c1ccc(Cl)cc1	PLK1 PBD block inconclusive, G9a inh inconclusive, JMJD2A Tudor inh 2.5µM
COc1ccc2c(CN3CCN(c4ccccc4OC)CC3)cc(=O)oc2c1	none (no result: BAZ2B inh, G9a inh, JMJD2A Tudor inh, VDR inh, HP1b binding inh)
CCOc1ccc(C(=S)NC2CCCCC2)cc1	PLK1 PBD block 27µM, G9a inh 10µM
COC(=O)[C@H](CC(C)C)NC(=O)/C=C/[C@H]1O[C@@H](n2ccc(=O)[nH]c2=O)[C@H](O)[C@@H]1O	none (no result: BAZ2B inh, G9a inh, JMJD2A Tudor inh, VDR inh, HP1b binding inh)
O=C(N/N=C/c1cccc2cccnc12)c1ccccc1O	BAZ2B inh 7.08µM, JMJD2A Tudor inh 7.94µM
CC1=NC(=O)C(N=Nc2cccc(O)c2)N1c1ccccc1 (stereo not drawn)	BAZ2B inh 20µM, G9a inh inconclusive, JMJD2A Tudor inh 32µM, HP1b binding inh inconclusive
O=C(C=Cc1ccc2c(c1)OCO2)OCC=Cc1ccc2c(c1)OCO2	none (no result: BAZ2B inh, G9a inh)
COc1cc2c(cc1NCc1ccc3c(c1)OCO3)oc1ccccc12	BAZ2B inh 32µM, G9a inh inconclusive, JMJD2A Tudor inh inconclusive, HP1b binding inh inconclusive
Cc1ccc(S(=O)(=O)NC(Cc2ccccc2)C(=O)O)cc1C (stereo not drawn)	none
CN(C)c1ccc(-c2nc(-c3cccs3)c(-c3cccs3)[nH]2)cc1	BAZ2B inh inconclusive, G9a inh 8.9µM, JMJD2A Tudor inh inconclusive (no result: PLK1 PBD block)
CCOC(=O)/C(C#N)=C(C)/C=C1\Sc2ccccc2N1CC	none

Compound activity deposited in PubChem by National Center for Advancing Translational Sciences (NCATS).
